We go through 87 compounds from PubChem BioAssay AID651725 (National Center for Advancing Translational Sciences (NCATS), 2012).

In all, about 360,000 compounds went through this assay and about 2,000 (0.56%) were called active. Another 2% or so got no clear call; they are omitted. This excerpt belongs to a sample that is enriched for actives. Unmarked numbers belong to inactive results. Rule as the data show it: active = activity change below about -65%; inconclusive = mostly about -30% to -63%; inactive = weaker than that.
% is scaled to controls: 0 for no effect and ±100 for the full control effect.

Homeobox protein SIX1 (Homo sapiens) + Protein phosphatase EYA2 (Homo sapiens), sequence (O00167 whole entry, looked up): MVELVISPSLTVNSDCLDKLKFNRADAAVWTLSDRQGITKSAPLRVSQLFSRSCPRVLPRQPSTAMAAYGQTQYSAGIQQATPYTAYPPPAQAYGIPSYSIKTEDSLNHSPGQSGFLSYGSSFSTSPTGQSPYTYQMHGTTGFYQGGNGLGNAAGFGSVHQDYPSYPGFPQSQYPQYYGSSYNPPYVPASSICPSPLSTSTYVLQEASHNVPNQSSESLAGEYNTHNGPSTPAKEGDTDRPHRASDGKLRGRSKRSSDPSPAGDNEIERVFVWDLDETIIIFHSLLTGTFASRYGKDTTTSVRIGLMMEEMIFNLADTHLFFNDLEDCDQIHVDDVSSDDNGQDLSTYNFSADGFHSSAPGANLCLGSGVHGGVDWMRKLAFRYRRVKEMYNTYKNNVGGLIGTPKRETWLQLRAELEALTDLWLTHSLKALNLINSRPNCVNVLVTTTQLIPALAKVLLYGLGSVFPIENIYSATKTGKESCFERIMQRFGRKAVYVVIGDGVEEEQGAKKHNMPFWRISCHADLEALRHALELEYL
Homeobox protein SIX1 (Homo sapiens) + Protein phosphatase EYA2 (Homo sapiens), sequence (Q15475 whole entry, looked up): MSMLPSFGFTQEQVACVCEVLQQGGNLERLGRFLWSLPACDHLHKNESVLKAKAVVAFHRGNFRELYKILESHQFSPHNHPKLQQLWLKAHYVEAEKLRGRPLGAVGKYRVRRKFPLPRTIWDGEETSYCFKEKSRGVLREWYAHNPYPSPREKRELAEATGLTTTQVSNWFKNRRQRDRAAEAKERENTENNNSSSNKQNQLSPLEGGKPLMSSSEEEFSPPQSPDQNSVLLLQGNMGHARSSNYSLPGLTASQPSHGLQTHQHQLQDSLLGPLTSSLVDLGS

The target of the experiment is Homeobox protein SIX1 (Homo sapiens) + Protein phosphatase EYA2 (Homo sapiens) (UniProt Q15475+O00167). Briefly: qHTS Assay for Inhibitors of the Six1/Eya2 Interaction. The following applies: AlphaScreen GST-Six1/His-Eya2 binding, biochemical; stronger effect = lower value. The text has this:
Its expression is low or undetectable in normal adult breast tissue but the gene is over-expressed in 50% of primary breast tumors and 90% of metastatic lesions. […] Similar to Six1, Eya2 is also not expressed in most normal adult tissues, but is reexpressed in cancers. The Six1-Eya interaction is essential for proliferation during embryonic development, and both Six1 and Eya2 have been independently implicated in the same types of cancer. Because Six1 and Eya2 are embryonic genes with little expression in adult tissues, inhibitors of their expression/activity are likely to have limited side effects. Our goal is to identify inhibitors of the Six1/Eya interaction for potential cancer therapy. To this end, we have developed a homogenous AlphaScreen assay targeting the Six1/Eya interaction. We performed a large scale HTS of the Molecular Libraries Small Molecule Repository (MLSMR) to identify inhibitors of the Six1/Eya interaction as potential anti-cancer therapeutics. Compounds identified can also be used as chemical probes to better understand the biological functions of Six1 and Eya. NIH Chemical Genomics Center [NCGC] NIH Molecular Libraries Probe Centers Network [MLPCN] MLPCN Grant: DA033147 Assay Submitter (PI): Rui Zhao, University of Colorado Denver
The first step of the 5 uL AlphaScreen assay is to dispense assay buffer (50 mM Tris, pH 8.0, 300 mM NaCl, 0.05% BSA, 0.02% Tween 20, 1 mM TCEP) into a Greiner 1536 white solid bottom microtiter plate (789175-F). Five microliters is added to Column 1, 4 uL is added to Column 2 and 3 uL is added to Columns 3 through 48. A 5X protein solution (250 nM GST-Six1 protein + 500 nM His-tagged Eya2 protein) is mixed and 1 uL is dispensed to Columns 3-48. Using a 1536 pintool, 23 nL of compound is transferred to the assay plate. A solution of 5X AlphaScreen beads is mixed (50 ug/mL Glutathione linked donor beads + Nickel chelated acceptor beads) and 1 uL is dispensed to Columns 2-48. The assay plate is incubated for one hour, with a lid, at 37 deg C in the dark. The plate is read using a Perkin Elmer Envision using an AlphaScreen protocol.
On the technique in general: Quantitative high-throughput screening tests each substance at several concentrations.
As for `COc1ccc(Nc2nc(-c3cccnc3)nc3ccccc23)cn1`, the activity change is -65.3% (active). As for `O=C1CCN(CCCc2ccccc2)CCN1CCO`, the figure is -23.5%; as for `COc1ccc(S(=O)(=O)Nc2ccc(F)cc2)c(C)c1C`, -0.291%. `COc1ccc(NC(=O)C(c2ccncc2)n2c(=O)c(-c3cc4ccccc4[nH]3)nc3ccccc32)cc1` (configuration not stated): the activity change is 18.4%.

With `Cc1c(NC(=O)CSc2cccc3cccnc23)c(=O)n(-c2ccccc2)n1C`, the activity change is -90.9% (active). For `CCOC(=O)c1c(C)oc2ccc(OCC(=O)N(CC)CC)cc12`, the activity change was -68.9% (active). As for `Cc1c(Cl)c([N+](=O)[O-])nn1Cc1ccc(C(=O)N/N=C\c2cc(Cl)ccc2O)o1`, the activity change was -71.9% (active). Regarding `O=C1NC[C@H](CCCCN2C[C@H](Cc3ccc(O)cc3)N(CC3CCCCC3)C(=O)C2=O)N(CCc2ccccc2)C1=O`, the activity change was 3.83%.

Take `Cc1cccc(C)c1NC(=O)C(c1cccc2ccccc12)n1c(=O)c(-c2ccco2)nc2ccccc21` (configuration not stated): the activity change was -22.2%.

On to `Cc1c(C=O)n(C)n(-c2ccccc2)c1=O`, for which the activity change was 15.7%. The value for `O=S(=O)(NCCc1ccc(F)cc1)c1cccc2cccnc12` was -7.51%. As for `CCOC(=O)c1cc2cc(OC)ccc2n1C1CCN(C)CC1`, the figure is 1.46%; as for `CC(=O)/C(=N\Nc1ccc(Cl)cc1Cl)Sc1cccc2cccnc12`, -91.1% (active); as for `Cc1cc(NC(=O)[C@H](C)NC(=O)c2ccco2)ccc1Br`, 0.811%. `Cc1ccccc1CN1C(=O)CSCC1(C)C(=O)Nc1c(C)cccc1C` (configuration not stated): the activity change is -3.18%. With `O=C1CN(C(=O)c2ccccc2F)C(c2ccc(F)cc2)c2cc(F)ccc2N1` (configuration not stated), the activity change is 10.1%.

In the case of `COc1ccc(S(=O)(=O)N[C@@H]2C=C[C@@H](CC(=O)N3CCc4ccccc4C3)O[C@@H]2CO)cc1`, the activity change is -3.17%.

For the compound `Cc1cccn2c(=O)c3cc(C(=O)NCCN4CCOCC4)c(=N)n(Cc4cccnc4)c3nc12`, the activity change was -20.8%. `CCCNC(=O)C[C@@H]1CC[C@@H]2[C@H](COC[C@H](O)CN2C(=O)c2cc(Cl)cc(Cl)c2)O1`: the activity change was 9.3%. In the case of `CCOC(=O)[C@]12CCCC=C1N(CCC1=CCCCC1)C(=O)[C@H](CC(=O)N1CCOCC1)C2`, the activity change was 8.54%. As for `Cc1[nH]nc(SCC(=O)NCC(C)C)c1[N+](=O)[O-]`, the activity change is 3.57%. As for `Cc1ccc(S(=O)(=O)n2oc(=O)c(C3CCCCC3)c2N)cc1`, the figure is -78.3% (active); as for `O=S1(=O)CC(N2CCSCC2)CN1Cc1cn(Cc2cccc(Cl)c2)nn1` (configuration not stated), 0.627%; as for `COc1ccccc1C(=O)NCCC(=O)N(C)Cc1cccnc1`, 6.46%.

Regarding `S=C(Nc1cccnc1)Nc1ccccn1`, the activity change is 6.86%. For `Cc1cccc(NS(=O)(=O)c2ccc(C)c(C(=O)NCc3cccnc3)c2)c1`, the activity change is -0.175%. As for `O=C(Oc1cccc(C(=S)N2CCOCC2)c1)c1cccc(Cl)c1`, the activity change was -18.4%.

Regarding `Cc1nc(CN(C)C(=O)CC2C(=O)NCCN2Cc2ccc(F)cc2)cs1` (configuration not stated), the activity change is 6.54%. Take `CSCCC(C(=O)NC(C)(C)C)n1c(-c2ccccc2)nc2ccccc21` (configuration not stated): the activity change is 7.41%.

Take `Cn1c(N)c(C(=O)COC(=O)c2cnc(Cl)c(Cl)c2)c(=O)n(C)c1=O`: the activity change is -92.3% (active). For the compound `CC(=NNC(=S)N1CCCCCC1)c1ccccn1`, the activity change was -88.5% (active).

On to `CO[C@@H]1CN(C)C(=O)c2cc(NC(=O)C3CC3)ccc2OC[C@H](C)N(C(=O)CN2CCOCC2)C[C@@H]1C`, for which the activity change is -0.378%. For the compound `Cn1c(=O)c2c(nc(N/N=C/c3cccs3)n2Cc2ccc(Br)cc2)n(C)c1=O`, the activity change is 29.6%. In the case of `CCC(C)CN1C(=O)CN(S(C)(=O)=O)CC1(C)C(=O)Nc1ccc2c(c1)OCCO2` (configuration not stated), the activity change is 16.6%.

Take `CC(=O)c1cc(CN2CCC(n3nccc3NC(=O)c3ccccc3Cl)CC2)cs1`: the activity change is -1.64%.

Consider `O=C(CSc1nc2ccccc2o1)N/N=C/c1ccccc1C(=O)O`, for which the activity change was -67.9% (active). On to `Cc1cc(=O)oc2cc(OCC(=O)N3CCN(c4ccc(F)cc4)CC3)c(Cl)cc12`, for which the activity change is 3.08%.

As to `Cc1cc(NC(=O)CSc2nnc(-c3ccc(Cl)s3)o2)no1`, the activity change is -86.8% (active). `COC(=O)[C@@]12C[C@@H](CC(=O)NCc3cccc(C(F)(F)F)c3)C(=O)N(Cc3ccco3)C1=CCC(C)(C)C2`: the activity change was -8.64%. On to `CCC(C(=O)NCc1ccccc1)n1c(Cc2cc(F)cc(F)c2)nc2ccccc21` (configuration not stated), for which the activity change is -0.68%. For `CC(C)(C)C(=O)c1c(N)[nH]c(C(=O)c2ccccc2)c1-c1ccc(F)cc1`, the activity change is -8.67%. In the case of `CCOc1cccc(/C=N/NC(=S)NCCN2CCOCC2)c1O`, the activity change is -92.1% (active). The value for `CCOC(=O)[C@]12CCC=C1N(CCC1=CCCCC1)C(=O)[C@H](CC(=O)NCc1ccc(C)o1)C2` was -7.25%; that for `Cn1c(SCC(=O)c2ccc(F)cc2)nnc1-c1ccccn1` was 3.69%; that for `Cc1cc([N+](=O)[O-])c(=O)[nH]c1C` was 4.44%. Take `COc1cccc(/C=N/Nc2ncc(C(F)(F)F)cc2Cl)c1O`: the activity change is -91.7% (active). The value for `CC1CCN(S(=O)(=O)c2nnc(NC(=O)COc3ccccc3F)s2)CC1` was 3.54%; that for `COc1cccc(-c2ccc3c(c2)S(=O)(=O)c2cccc(C(=O)O)c2C3=O)c1OC` was -5.18%. As to `Nc1ncnc2c1ncn2[C@@H]1O[C@H](CNCc2cccn2-c2nccs2)[C@@H](O)[C@H]1O`, the activity change is 0.147%. For `COc1cc(N2C(=O)CSC2=S)cc(OC)c1OC`, the activity change is -9.23%. For `NNC(=O)c1nnn(-c2nonc2N)c1CN1CCCC1`, the activity change was 4.15%. Take `CCOC(=O)c1c(C)oc2cc(Br)c(OCC(N)=O)cc12`: the activity change is 5.69%. As to `CCOC(=O)N1CCN(C(=O)COc2ccc3oc4c(c3c2)CCCC4)CC1`, the activity change was -10.2%.

In the case of `CC(C)c1ccc(Cc2nnc(NCCCO)[nH]c2=O)cc1`, the activity change was 4.24%. For `Cn1cncc1COC(=O)c1ccc(Cl)cc1`, the activity change is -6.11%.

As for `CCOC(=O)c1ccc(N/C(=N/S(=O)(=O)c2ccccc2)c2ccccc2)cc1`, the activity change is -27.6%. Turning to `CCOc1cccc(/C=N/N2C(=O)CSC2=S)c1O`, the activity change was -92.8% (active).

Turning to `NCCCCCC(=O)N/N=C/c1ccc2nccnc2c1`, the activity change is 4.58%. With `CCC(C)CN1C(=O)CSCC1(C)C(=O)NCc1ccccc1` (configuration not stated), the activity change is 7.26%.

For `CCOc1ccc(CCN2C(=O)C(=O)N([C@@H](CC(C)C)CN3CCC[C@H]3CN3C(=O)C(=O)NC[C@@H]3Cc3ccccc3)C[C@@H]2CC(C)C)cc1`, the activity change is -1.05%. Take `Oc1c(C(c2ccccn2)N2CCOCC2)ccc2cccnc12` (configuration not stated): the activity change was -91.8% (active).

As for `O=C(NCc1ccccc1Cl)C1CCC(CNc2c(N3CCCCC3)c(=O)c2=O)CC1` (configuration not stated), the activity change was 5.37%.

For `COC(=O)C1=CN(c2c(C)cc(C)cc2C)C(N)=C(C#N)C1c1cccc(F)c1` (configuration not stated), the activity change was -17.6%. Turning to `Cc1cc([N+](=O)[O-])c(N2CCC[C@@H]2C(=O)O)c([N+](=O)[O-])c1`, the activity change was 7.42%. `CC(=O)Nc1ccc(NC(=O)C(NS(=O)(=O)c2ccc3c(c2)OCCO3)C(C)C)cc1` (configuration not stated): the activity change was 0.533%. As for `COCCCn1cc(CN2CC(N(C)C)CS2(=O)=O)nn1` (configuration not stated), the activity change is 15.9%. In the case of `CCCCC(=O)NC(c1ccc(OC)c(OC)c1)c1ccc2cccnc2c1O` (configuration not stated), the activity change is -90.3% (active). Take `CC1(C)NC(=O)N(CC(=O)Nc2ccc(-c3ccccc3)cc2)C1=O`: the activity change was 5.24%.

Turning to `Cc1c(Cl)c([N+](=O)[O-])nn1CCCC(=O)NC(C)c1ccccc1` (configuration not stated), the activity change was 7.3%. On to `COC(=O)C[C@H]1C=C[C@@H](NS(=O)(=O)c2ccc(C)cc2)[C@@H](CO)O1`, for which the activity change was -7.03%. As for `O=c1ccc2c(-c3ccccc3S(=O)(=O)O)c3ccc(O)c(O)c3oc-2c1O`, the activity change was -87.1% (active). In the case of `O=[N+]([O-])c1ccc2nc(-c3ccccn3)[nH]c2c1`, the activity change was -72.6% (active). As for `O=C1NC[C@H](Cc2ccc(O)cc2)N(C[C@@H]2CCCN2C[C@H](Cc2ccccc2)N2C[C@H](Cc3ccccc3)N(CC3CCCCC3)C(=O)C2=O)C1=O`, the figure is 9.57%; as for `CCOC(=O)[C@]12CCCC=C1N(CCC1=CCCCC1)C(=O)[C@H](CC(=O)NCCCOC)C2`, -3.1%. The value for `CCC(=O)Nc1ccc(C(=O)CSc2nnc(CNc3ccc(Cl)cc3)o2)cc1OC` was -0.882%; that for `COC(=O)[C@]12CCCCC=C1N(Cc1ccc3c(c1)OCO3)C(=O)[C@H](CC(=O)NCc1cccs1)C2` was -7.98%.

With `Cc1ccc(S(=O)(=O)c2cc3c(=O)n4cccc(C)c4nc3n(CCc3ccccc3)c2=N)cc1C`, the activity change was 0.223%. For the compound `O=S(=O)(NCCOc1cccc2cccnc12)c1ccc(F)cc1`, the activity change is 6.83%. Turning to `COc1ccc(NC(=O)C2(C)Cc3c(-c4cccc(NC(C)=O)c4)ccnc3O2)cc1OC` (configuration not stated), the activity change was -4.36%. As to `O=C(COc1ccc(Cl)cc1)NCc1nnc(SCC(=O)NCC2CCCO2)o1` (configuration not stated), the activity change is 17.7%.

As to `CC(C)CN1C(=O)CN(S(C)(=O)=O)CC1(C)C(=O)NCc1ccccc1` (configuration not stated), the activity change is 5.67%. As for `O=c1[nH]c2cccnc2n(CCNc2ncc(C(F)(F)F)cc2Cl)c1=O`, the figure is 5.43%. Regarding `O=C(Oc1ccc(F)cc1)N1CCOCC1`, the activity change is -1.89%.

On to `CC1(C(=O)NCc2ccccc2)CSCC(=O)N1CCCN1CCOCC1` (configuration not stated), for which the activity change is -1.18%. The value for `Cc1ccc(S(=O)(=O)N(C)c2ccc(OCC(=O)OCc3ccc(C#N)cc3)cc2)cc1` was 5.43%; that for `CCn1c(/C=N/NC(=O)c2ccc(OC)cc2)nc2ccccc21` was -12.5%; that for `CCCCOCCCNC(=O)C[C@@H]1C[C@@]2(C(=O)OC)CCCCC=C2N(CCC2=CCCCC2)C1=O` was -2.51%.
